Experimental data: the supplement of paper PMC6555819

Assays:
Assay in all cases: PBM binding z-score (relative to random genomic background probes); higher = stronger binding; sequences stand for … in GC…GCGATTGACAGCGTAGAATGAAGG
[1] = test system: RARb homodimer (NR concentration 270 nM)
Procedure, shortened: (§1)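 Regression normalization was applied to scanned fluorescence from custom Agilent 4×180K protein-binding microarrays. Before scanning, arrays were incubated 1 h with ligand-free nuclear receptor dimers, and binding was detected with antibodies against each partner (one per run). Binding z-scores use the random background probes as reference.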

[2] = test system: RARg:RXRa (NR concentration 270 nM, RXRa partner concentration 90 nM)
Procedure, shortened: as §1

[3] = test system: RARg homodimer (NR concentration 270 nM)
Procedure, shortened: as §1

[4] = test system: RXRa DBDmut IVT, anti-RXR (DBD mutation: RXRa K156A/R161A, NR concentration 90 nM)
Procedure, shortened: as §1

[5] = test system: RXRa homodimer (NR concentration 180 nM)
Procedure, shortened: as §1

[6] = test system: THRa:RXRa (NR concentration 90 nM, RXRa partner concentration 90 nM)
Procedure, shortened: as §1

[7] = test system: THRa homodimer (NR concentration 90 nM)
Procedure, shortened: as §1

[8] = test system: VDR homodimer (NR concentration 270 nM)
Procedure, shortened: as §1

Sequence | PBM binding z-score [1] | PBM binding z-score [2] | PBM binding z-score [3] | PBM binding z-score [4] | PBM binding z-score [5] | PBM binding z-score [6] | PBM binding z-score [7] | PBM binding z-score [8]
TCGAGTAGGTTAGTCGGGGTATTCAGCCAACATA | -0.161 | -0.227 | -0.435 | 0.0822 | -0.0938 | 1.71 | -0.175 | -0.161
CTACCAAGGTGAACAGGGTCGTTGATTACTATTC | 1.71 | 1.51 | 1.17 | 1.08 | 1.87 | 2.87 | 1.68 | 1.92
ACTATTAGTTGCCTTAGGGCAACCGATACGACGC | 0.893 | 0.429 | 0.732 | 0.351 | 0.447 | 1.46 | 0.815 | 0.176
AGAATGAGGTTATACGTAGATGAGGGAAGAAAGT | 0.964 | 1.74 | 1.17 | 1.8 | 2.24 | 2.26 | 0.843 | 0.924
ACTAGTTGGTCAGCTGAGGTCACACATAATTCGG | 4.45 | 4.1 | 4.13 | 1.13 | 3.93 | 4.88 | 5.2 | 3.19
TCAGATAGGTAAAAGGTGAAAGTCGGTGTGGTAA | 2.19 | 1.89 | 0.855 | 1.85 | 3.06 | 1.76 | 0.528 | 0.262
GCTAGTAGATCAAGGTTAAGAAAGACTAAGCTAA | 0.204 | 0.392 | 0.168 | -0.105 | 0.832 | 1.01 | -0.473 | -0.442
CCTTGCGGGTCACGAGGTTATAGCACGACGAGCG | 3.64 | 5.78 | 5.02 | 1.62 | 6.53 | 3.68 | 1.34 | 1.93
CGTACTGGGCCAAAGGTCATTGATTCCAATGCTC | 4.66 | 5.89 | 4.65 | 1.3 | 6.26 | 3.6 | 0.976 | 2.28
GCAGACAGGTGAAATGCAGGTAACTCAGGGTGGC | 0.337 | 0.64 | 0.23 | -0.341 | 0.602 | 1.38 | -0.107 | -0.285
CGTCCAAGGTCAGTAGGTCAGTGAAAGCGACGTG | 4.74 | 5.95 | 6.1 | 2.72 | 4.05 | 3.35 | 1.74 | 1.94
ATCTCTAGGTAAAAGTTCAGTGACTCCCGAGGAT | 2.46 | 2.04 | 2.16 | 0.624 | 1.75 | 1.32 | 0.142 | 1.69
TCTTGTAAATCAAGCAGGTTAAGAAAGCCTGAGT | 0.102 | 0.0304 | -0.176 | 0.73 | 0.26 | 0.147 | -0.571 | -0.0324
TCGAGTAGGTTAGTCGGGGCATTCAGCCAACATA | 0.309 | -0.257 | -0.115 | 0.217 | -0.227 | 0.885 | -0.0985 | 0.0153
CGTCAAAGTTTAAGGTAACGTAACAGAAAGCAGC | 0.852 | 0.923 | 1.7 | 1.29 | 0.482 | 3.1 | 3.1 | -0.0381
ACAGACAGGTGATGAAGGTAAATCAGGCTATCAT | 0.0548 | 0.28 | 0.373 | -0.384 | 0.316 | 0.885 | -0.061 | -0.34
GCGACTGGGGCAAAGCAGTTTACCATAAGGTTGG | 0.187 | 0.073 | 0.187 | 0.0079 | -0.0226 | 0.718 | -0.284 | -0.185
CCGAGTAGGATATGGGGCATTCAGGCAACGGTGA | 0.223 | -0.15 | 0.00405 | -0.637 | 0.133 | 0.16 | 0.0622 | -0.318
CAGCCTAGGACAGGGCCAGTATAGGAGGAACGTT | -0.1 | -0.205 | 0.0959 | -0.669 | -0.283 | 0.127 | -0.164 | -0.467
CCGACTGGGGCAAGGTTACCAGAACGCACAGCCA | 1.39 | 1.01 | 1.27 | -0.418 | 1.07 | 1.06 | -0.142 | -0.475
AAGACAGGGTCATCGTAGGCCAGAGTACGCACAG | 3.6 | 5.67 | 5.54 | 3.14 | 6.69 | 4.37 | 1.12 | 3.34
CCTAGTTGGTCAGGAGGTGACACACCGGATATGA | 1.48 | 1.12 | 1.22 | -0.691 | 0.768 | 1.18 | 0.64 | 0.232
TAGCCTAGGTCATTCAGGGGCCGGTATAGAAAGC | 2.86 | 5.32 | 4.21 | 1.88 | 3.01 | 3.42 | 0.635 | 1.53
TTACCAAGGTGATGGTCGTTGATCCCTCTGTAGA | 0.0776 | -0.376 | -0.245 | -0.261 | 0.284 | 0.769 | 0.35 | -0.232
GCTGCAAGGTCAGGTTGGTCAGCTAACGGGTACG | 3.9 | 4.56 | 5.49 | 2.04 | 3.72 | 3.26 | 1.48 | 1.23
CCTCCAAGGTCAAAGGTCAGTGAAGAGATGACGG | 5.51 | 8.61 | 7.7 | 3.97 | 10 | 4.65 | 2.63 | 3.92
TCTTGTAGATCACAGGTTAAGAAAGCCGAAGCCT | 0.0208 | 0.222 | 0.135 | 0.557 | 0.811 | 0.341 | -0.442 | -0.219
GTACCAAGGTGAATAGGTCGGTGATGAGTAGGCG | 1.58 | 1.83 | 1.21 | -0.398 | 1.14 | 1.57 | 0.522 | 0.177
